# Many of the other results were omitted from the sample, so the strongest signals are more common in it than they were.
# Key:
# Assay in all cases: glycan array binding signal (z-score within array); higher = stronger binding
# Conditions in all cases: glycan notation: IUPAC condensed, linker removed; mutation: D57L
# [1] = target: Fuc(a1-2)Gal(b1-3)GlcNAc(b1-2)Man(a1-3)[Fuc(a1-2)Gal(b1-3)GlcNAc(b1-2)Man(a1-6)]Man(b1-4)GlcNAc(b1-4)GlcNAc
# Method in brief: (§1)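 Negative Z-scores can be read as non-binding. The Z-score is calculated within each array and then averaged across arrays of one protein sequence at different concentrations or buffers and across linkers. Arrays, 3228 in all, were curated from the Consortium for Functional Glycomics database and kept only where the protein sequence was available.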
# [2] = target: Fuc(a1-2)Gal(b1-3)GlcNAc(b1-3)Gal(b1-4)Glc
# Method in brief: as §1
# [3] = target: Fuc(a1-2)Gal(b1-3)GlcNAc(b1-3)[Gal(b1-4)GlcNAc(b1-6)]Gal(b1-4)Glc
# Method in brief: as §1
# [4] = target: Fuc(a1-2)Gal(b1-3)GlcNAc(b1-3)[Neu5Ac(a2-6)Gal(b1-4)GlcNAc(b1-6)]Gal(b1-4)Glc
# Method in brief: as §1
# [5] = target: Fuc(a1-2)Gal(b1-4)Fuc(a1-3)]GlcNAc(b1-2)Man(a1-3)[Fuc(a1-2)Gal(b1-4)[Fuc(a1-3)]GlcNAc(b1-2)Man(a1-6)]Man(b1-4)GlcNAc(b1-4)GlcNAc
# Method in brief: as §1
# [6] = target: Fuc(a1-2)Gal3S(b1-4)GlcNAc
# Method in brief: as §1
# [7] = target: Fuc(a1-2)Gal6S(b1-3)GlcNAc6S
# Method in brief: as §1
# [8] = target: Fuc(a1-2)[Gal(a1-3)]Gal(b1-3)GalNAc(b1-3)Gal(a1-4)Gal(b1-4)Glc
# Method in brief: as §1
# [9] = target: Fuc(a1-2)[Gal(a1-3)]Gal(b1-4)GlcNAc(b1-2)Man(a1-3)[Fuc(a1-2)[Gal(a1-3)]Gal(b1-4)GlcNAc(b1-2)Man(a1-6)]Man(b1-4)GlcNAc(b1-4)[Fuc(a1-6)]GlcNAc
# Method in brief: as §1
# [10] = target: Fuc(a1-2)[Gal(a1-3)]Gal(b1-4)GlcNAc(b1-6)GalNAc
# Method in brief: as §1
# [11] = target: Fuc(a1-3)[Gal3S(b1-4)]GlcNAc6S
# Method in brief: as §1
# [12] = target: Gal(a1-3)GalNAc
# Method in brief: as §1
# [13] = target: Gal(b1-3)GalNAc(b1-4)Gal(b1-4)Glc
# Method in brief: as §1
# [14] = target: Gal(b1-3)GlcNAc(b1-3)Gal(b1-4)GlcNAc
# Method in brief: as §1
# [15] = target: Gal(b1-3)[Fuc(a1-4)]GlcNAc(b1-2)Man(a1-3)[Gal(b1-3)[Fuc(a1-4)]GlcNAc(b1-2)Man(a1-6)]Man(b1-4)GlcNAc(b1-4)[Fuc(a1-6)]GlcNAc
# Method in brief: as §1
# [16] = target: Gal(b1-4)GlcNAc(a1-6)Gal(b1-4)GlcNAc
# Method in brief: as §1
# [17] = target: Gal(b1-4)GlcNAc(b1-2)Man(a1-3)[Man(a1-6)]Man(b1-4)GlcNAc(b1-4)GlcNAc
# Method in brief: as §1
# [18] = target: Gal(b1-4)GlcNAc(b1-2)Man(a1-6)Man(b1-4)GlcNAc(b1-4)GlcNAc
# Method in brief: as §1
# [19] = target: Gal(b1-4)GlcNAc(b1-3)Gal(b1-4)GlcNAc(b1-2)[Gal(b1-4)GlcNAc(b1-3)Gal(b1-4)GlcNAc(b1-6)]Man(a1-6)[Gal(b1-4)GlcNAc(b1-3)Gal(b1-4)GlcNAc(b1-2)Man(a1-3)]Man(b1-4)GlcNAc(b1-4)GlcNAc
# Method in brief: as §1
# [20] = target: Gal(b1-4)GlcNAc(b1-3)Gal(b1-4)GlcNAc(b1-3)Gal(b1-4)GlcNAc(b1-2)Man(a1-3)[Gal(b1-4)GlcNAc(b1-3)Gal(b1-4)GlcNAc(b1-3)Gal(b1-4)GlcNAc(b1-2)Man(a1-6)]Man(b1-4)GlcNAc(b1-4)[Fuc(a1-6)]GlcNAc
# Method in brief: as §1
# [21] = target: Gal(b1-4)GlcNAc(b1-3)Gal(b1-4)GlcNAc(b1-3)Gal(b1-4)GlcNAc(b1-3)Gal(b1-4)GlcNAc(b1-3)Gal(b1-4)GlcNAc(b1-2)Man(a1-3)[Gal(b1-4)GlcNAc(b1-3)Gal(b1-4)GlcNAc(b1-3)Gal(b1-4)GlcNAc(b1-3)Gal(b1-4)GlcNAc(b1-3)Gal(b1-4)GlcNAc(b1-2)Man(a1-6)]Man(b1-4)GlcNAc(b1-4)[Fuc(a1-6)]GlcNAc
# Method in brief: as §1
# [22] = target: Gal(b1-4)GlcNAc(b1-3)[GlcNAc(b1-6)]Gal(b1-4)GlcNAc
# Method in brief: as §1
# [23] = target: Gal3S(b1-3)GalNAc
# Method in brief: as §1
# [24] = target: Gal3S6S(b1-4)GlcNAc6S
# Method in brief: as §1
# [25] = target: Gal6S(b1-4)Glc
# Method in brief: as §1
# [26] = target: Gal6S(b1-4)GlcNAc
# Method in brief: as §1
# [27] = target: Glc(a1-6)Glc(a1-6)Glc
# Method in brief: as §1
# [28] = target: Glc(a1-6)Glc(a1-6)Glc(a1-6)Glc
# Method in brief: as §1
# [29] = target: GlcNAc(b1-2)[GlcNAc(b1-4)]Man(a1-3)[GlcNAc(b1-2)Man(a1-6)]Man(b1-4)GlcNAc(b1-4)GlcNAc
# Method in brief: as §1
# [30] = target: GlcNAc(b1-2)[GlcNAc(b1-4)]Man(a1-3)[GlcNAc(b1-4)][GlcNAc(b1-2)[GlcNAc(b1-6)]Man(a1-6)]Man(b1-4)GlcNAc(b1-4)GlcNAc
# Method in brief: as §1
binder,measurement,setting,value
PNGase F (Flavobacterium meningosepticum) (protein) GIPAPADNTVNIKTFDKVKNAFGDGLSQSAEGTFTFPADVTAVKTIKMFIKNECPNKTCLEWDRYANVYVKNKTTGEWYEIGRFITPYWVGTEKLPRGLEIDVTDFKSLLSGNTELKIYTETWLAKGREYSVDFDIVYGTPDYKYSAVVPVVQYNKSSIDGVPYGKAHTLALKKNIQLPTNTEKAYLRTTISGWGHAKPYDAGSRGCAEWCFRTHTIAINNSNTFQHQLGALGCSANPINNQSPGNWTPDRAGWCPGMAVPTRIDVLNNSLIGSTFSYEYKFQNWTNNGTNGDAFYAISSFVIAKSNTPISAPVVTNLDPHHHHHH,glycan array binding signal (z-score),[1],3.35
same,glycan array binding signal (z-score),[2],-0.517
same,glycan array binding signal (z-score),[3],0.038
same,glycan array binding signal (z-score),[4],-0.604
same,glycan array binding signal (z-score),[5],7.24
same,glycan array binding signal (z-score),[6],-0.942
same,glycan array binding signal (z-score),[7],4.52
same,glycan array binding signal (z-score),[8],-0.247
same,glycan array binding signal (z-score),[9],1.68
same,glycan array binding signal (z-score),[10],1.12
same,glycan array binding signal (z-score),[11],-0.29
same,glycan array binding signal (z-score),[12],-0.507
same,glycan array binding signal (z-score),[13],-0.31
same,glycan array binding signal (z-score),[14],-0.079
same,glycan array binding signal (z-score),[15],4.53
same,glycan array binding signal (z-score),[16],-1.25
same,glycan array binding signal (z-score),[17],2.77
same,glycan array binding signal (z-score),[18],0.974
same,glycan array binding signal (z-score),[19],3.43
same,glycan array binding signal (z-score),[20],0.367
same,glycan array binding signal (z-score),[21],0.345
same,glycan array binding signal (z-score),[22],3.02
same,glycan array binding signal (z-score),[23],-0.275
same,glycan array binding signal (z-score),[24],3.81
same,glycan array binding signal (z-score),[25],0.11
same,glycan array binding signal (z-score),[26],-0.941
same,glycan array binding signal (z-score),[27],0.269
same,glycan array binding signal (z-score),[28],1.14
same,glycan array binding signal (z-score),[29],-0.836
same,glycan array binding signal (z-score),[30],-0.146

# From the supplement of paper PMC8728848
